Assay outcomes (PubChem)
Myeloid diff 2 = induction of myeloid progenitor differentiation, primary screen, cell-based, flow cytometry, MLPCN library; ER-HoxA9 myeloid progenitors, lysozyme-GFP differentiation; calls only at 10 µM; 360,000 tested, 1% active; AID 624256, 2012;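 active = normalized GFP-positive differentiation at or above the plate's own cutoff, the solvent-only control mean plus 3 SD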;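 also: cells exposed to compound for four days before flow analysis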
M1 PAM = human M1 muscarinic receptor positive allosteric modulators, primary screen, CHO-K1 cells, Fluo-8 calcium fluorescence, 1536-well; Muscarinic acetylcholine receptor M1 (Homo sapiens), P11229; CHO-K1 hM1, ACh EC20; 0% = ACh EC20, 100% = maximal ACh; activation, % at 3 µM; 360,000 tested, 0.088% active; AID 588819, 2011; in the data active = activation above about 19%, passing the limit was not always enough
SKN-1 block = suppressors of acrylamide-induced Pgst-4::GFP reporter in worms, primary screen, SKN-1 inhibitor project, whole organism, uHTS, GFP/RFP fluorescence ratio, strain VP596. inhibition, % at 21.8 µM. C. elegans VP596 Pgst-4::GFP/RFP ratio, 24 h. 360,000 tested, 0.49% active;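 active = interference check ratio from 0.5 to 1.5 plus GFP to RFP signal ratio inhibition reaching or exceeding a fixed threshold, cut at about 30% in these data, passing the limit was not always enough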
CHRM1 antagonist = human M1 muscarinic receptor antagonists, primary screen, CHO-K1 cells, Fluo-8 calcium fluorescence, 1536-well; CHO-K1 hM1, ACh EC80 antagonist; inhibition, % at 3 µM; AID 588852, 2011; 360,000 tested, 1.3% active;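 active = percent inhibition above its own plate's cutoff, namely the mean of that plate's compound wells plus 3 SD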;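 also: peak over basal fluorescence ratio during 140 s after agonist addition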
ATG4B inh = ATG4B protease inhibitors, primary screen, biochemical, fluorescence, uHTS; ATG4B cleavage of LC3-PLA2, NBD-HPC fluorescence, 1 h; inhibition, % at 8.33 µM; 340,000 tested, 0.51% active; in the data active = inhibition above about 40%
Target sequence (Q9Y4P1 whole entry, looked up): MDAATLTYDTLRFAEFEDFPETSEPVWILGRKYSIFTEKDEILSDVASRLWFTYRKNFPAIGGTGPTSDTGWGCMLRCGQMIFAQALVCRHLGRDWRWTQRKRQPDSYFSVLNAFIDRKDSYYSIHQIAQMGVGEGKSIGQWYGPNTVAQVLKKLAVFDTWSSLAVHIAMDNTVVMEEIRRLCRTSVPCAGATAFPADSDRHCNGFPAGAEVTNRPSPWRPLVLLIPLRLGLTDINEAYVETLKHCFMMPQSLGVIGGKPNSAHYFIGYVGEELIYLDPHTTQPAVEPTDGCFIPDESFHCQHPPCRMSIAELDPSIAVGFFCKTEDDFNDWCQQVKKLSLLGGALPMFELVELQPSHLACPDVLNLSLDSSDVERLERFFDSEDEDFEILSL
M1 ag = human M1 muscarinic receptor agonists, primary screen, Fluo-8 calcium fluorescence, CHO-K1 cells, HTS; 360,000 tested, 0.33% active; CHO-K1 hM1, agonist mode; 0% DMSO, 100% acetylcholine EC100; activation, % at 3 µM;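 active = activation above the run's mean compound activation plus 3 SD, cut at about 16% in these data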;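 also: peak over basal fluorescence ratio within a 140 s kinetic read after compound addition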
Hits are given with their value; - = inactive; ? = inconclusive; . = no result given; + = active, no number. In the library only some 3.5% were active in any assay of this set; here they are far more common.

SMILES | Myeloid diff 2 | M1 PAM | SKN-1 block | CHRM1 antagonist | ATG4B inh | M1 ag
O=C(CN1CCOCC1)c1cccc2ccccc12 | - | - | 38.1 | - | - | -
O=C1NCN(c2ccccc2)C12CCN(C(c1ccccc1OC(F)(F)F)c1nnnn1-c1ccc3c(c1)OCCO3)CC2 (stereo not given) | - | - | - | - | . | -
CCOC(=O)/C(CCCN(CC)CC)=N\O | - | - | - | 78 | - | -
Cc1cccc(CN2CCCC(C(=O)c3ccc4c(c3)OCO4)C2)n1 (stereo not given) | - | - | - | 33.1 | - | -
Cc1cc(C=O)c(C)n1C1CC1 | - | - | - | - | - | -
O=C(c1ccc2c(c1)OCO2)C1CCCN(Cc2c(F)cccc2Cl)C1 (stereo not given) | - | - | - | 91.8 | - | -
COC(=O)C1=C(c2ccc(C(C)=O)cc2)C[C@@H]2CC[C@H]1N2C(=O)NCc1ccc(C(F)(F)F)cc1 | - | - | - | - | - | 24
Cc1cnc[nH]1 | - | - | - | - | - | -
COC(=O)C1=C(c2c(C)noc2C)C[C@@H]2CC[C@H]1N2C(=O)N1CCCCC1 | - | - | - | - | - | -
CN1CC=C(c2c[nH]c3ccccc23)CC1 | + | - | - | - | - | -
Cc1nn(Cc2ccccc2)c(Cl)c1C(=O)O | - | - | - | - | - | -
CC1(C(O)(C#CCN2CCCCC2)c2ccccc2)CCCC1 (stereo not given) | - | - | - | 100 | - | -
O=c1[nH]c(=S)n(Cc2ccc(F)cc2)c(O)c1C=NCC1CCCO1 (stereo not given) | - | - | - | - | - | -
Cc1ccc(CN2C3CCCC2CC(NC(=O)Nc2cccc(F)c2)C3)cc1 (stereo not given) | - | - | - | 38 | - | -
CCOC(=O)C(O)(c1ccc(NC(=S)NC(=O)c2ccc(Cl)cc2Cl)c(C)c1)C(F)(F)F (stereo not given) | - | - | - | 49 | - | 22
O=C(c1ccc(C(F)(F)F)cc1)C1CCCN(Cc2ccncc2)C1 (stereo not given) | - | - | - | - | - | -
COC(=O)C1=C(c2cccc(OCc3ccccc3)c2)C[C@@H]2CC[C@H]1N2C(=O)NCc1ccc(N(C)C)cc1 | + | - | - | - | - | -
COc1ccccc1CN1CCNCC1 | - | - | - | - | . | -
CCc1nnc(NS(=O)(=O)c2ccc(N=Cc3c(O)n(-c4ccc(Cl)cc4)c(=O)[nH]c3=O)cc2)s1 | - | - | - | - | - | -
COC(=O)C1=C(c2cccc(OCc3ccccc3)c2)C[C@@H]2CC[C@H]1N2C(=O)NCc1ccc(C(C)(C)C)cc1 | - | - | - | - | - | -
c1ccc(C2CN3CCC2CC3)cc1 (stereo not given) | - | - | - | 41 | - | -
ClCCN(CCCl)c1ccc(C=Cc2ccncn2)cc1 | ? | - | 54 | - | - | -
COc1ccc(-n2c(O)c(/C(C)=N/Nc3ccccc3)c(=O)[nH]c2=O)cc1 | - | - | - | - | - | -
COc1ccc(CN2CCCC(C(=O)c3ccc(Cl)cc3)C2)c(O)c1 (stereo not given) | - | - | - | - | - | -
O=c1[nH]c(=S)n(Cc2ccc(F)cc2)c(O)c1/C=N/N1CCCCC1 | - | - | - | - | - | 27
